“And” between values parts separate entries of the source, which are not always exact repeats. Equal values may be shown once. The whole screen tested about 5,500 compounds, of which about 2,000 (36%) were called active. About 18% were inconclusive and are not listed. Cut-off read from the data, not from the text of the source: active = normalized growth mostly below about 0.91 (no sharp cut-off); inconclusive = no clear call, values can overlap the other calls; inactive = mostly above about 0.92. The list shows a part of the results.
Assay: chemical genetic growth profiling, strain panel (AID 1159580);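 note: tested at 20 µM; growth read once vehicle control cultures reached saturation at 30 °C; 1 = growth at the plate median or of vehicle wells; lower values mean less growth of the strain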
Settings: S. cerevisiae deletion strains, growth OD

Measured: normalized growth

CN(C)[C@@H]1C(=O)C(C(N)=O)=C(O)[C@@]2(O)C(=O)C3=C(O)c4c(O)ccc(Cl)c4[C@@H](O)[C@H]3C[C@@H]12
inactive: locus YAL013W, strain DEP1, stronger effect = lower value 1 | locus YAL021C, strain ccr4, stronger effect = lower value 0.971 | locus YAL026C, strain drs2, stronger effect = lower value 1 | locus YAL030W, strain snc1, stronger effect = lower value 0.984 | locus YBL061C, strain skt5, stronger effect = lower value 0.98 | locus YBR009C, strain hhf1, stronger effect = lower value 1.04 | locus YBR021W, strain FUR4, stronger effect = lower value 0.945 | locus YBR023C, strain chs3, stronger effect = lower value 0.982 | locus YBR171W, strain sec66, stronger effect = lower value 0.978 | locus YBR229C, strain ROT2, stronger effect = lower value 1 | locus YBR231C, strain swc5, stronger effect = lower value 0.991 | locus YBR279W, strain paf1, stronger effect = lower value 0.994 | locus YCL011C, strain gbp2, stronger effect = lower value 1.06 | locus YCL016C, strain dcc1, stronger effect = lower value 0.964 | locus YCL029C, strain bik1, stronger effect = lower value 0.992 | locus YCL061C, strain MRC1, stronger effect = lower value 0.992 | locus YCL069W, strain vba3, stronger effect = lower value 0.997 | locus YCR088W, strain abp1, stronger effect = lower value 0.993 | locus YDL005C, strain med2, stronger effect = lower value 0.983 | locus YDL035C, strain GPR1, stronger effect = lower value 1.01 | locus YDL040C, strain nat1, stronger effect = lower value 0.992 | locus YDL074C, strain BRE1, stronger effect = lower value 0.994 | locus YDL101C, strain DUN1, stronger effect = lower value 1 | locus YDL134C, strain PPH21, stronger effect = lower value 1 | locus YDL185W, strain tfp1, stronger effect = lower value 0.984 | locus YDL192W, strain arf1, stronger effect = lower value 0.982 | locus YDR001C, strain nth1, stronger effect = lower value 0.977 | locus YDR069C, strain doa4, stronger effect = lower value 0.969 | locus YDR101C, strain arx1, stronger effect = lower value 0.999 | locus YDR137W, strain rgp1, stronger effect = lower value 0.921 | locus YDR159W, strain sac3, stronger effect = lower value 1.06 | locus YDR162C, strain NBP2, stronger effect = lower value 1.02 | locus YDR195W, strain ref2 1 | locus YDR297W, strain sur2, stronger effect = lower value 0.979 | locus YDR318W, strain mcm21, stronger effect = lower value 0.997 | locus YDR334W, strain swr1, stronger effect = lower value 0.95 | locus YDR335W, strain msn5, stronger effect = lower value 0.98 | locus YDR388W, stronger effect = lower value 0.983 | locus YDR392W, strain spt3, stronger effect = lower value 0.854 | locus YDR502C, strain sam2, stronger effect = lower value 0.981 | locus YEL003W, strain gim4, stronger effect = lower value 0.98 | locus YEL037C, strain rad23, stronger effect = lower value 0.99 | locus YEL061C, strain CIN8 (second series), stronger effect = lower value 0.988 | locus YEL061C, strain CIN8, stronger effect = lower value 1 | locus YER015W, strain faa2, stronger effect = lower value 0.988 | locus YER016W, strain bim1, stronger effect = lower value 0.994 | locus YER110C, stronger effect = lower value 0.98 | locus YER111C, strain swi4, stronger effect = lower value 0.994 | locus YER155C, strain BEM2 (second series), stronger effect = lower value 0.932 | locus YER155C, strain BEM2, stronger effect = lower value 1.01 | locus YER167W, strain BCK2, stronger effect = lower value 1.01 | locus YFR010W, strain ubp6, stronger effect = lower value 0.991 | locus YGL078C, strain dbp3, stronger effect = lower value 0.988 | locus YGL086W, strain mad1, stronger effect = lower value 0.986 | locus YGL167C, strain pmr1, stronger effect = lower value 0.988 | locus YGL173C, strain kem1, stronger effect = lower value 0.985 | locus YGL227W, strain vid30, stronger effect = lower value 0.982 | locus YGL240W, strain doc1, stronger effect = lower value 0.95 | locus YGL248W, strain PDE1, stronger effect = lower value 0.988 | locus YGL253W, strain hxk2, stronger effect = lower value 0.981 | locus YGR078C, strain PAC10, stronger effect = lower value 0.989 | locus YGR135W, strain pre9, stronger effect = lower value 0.974 | locus YGR252W, strain gcn5, stronger effect = lower value 0.879 | locus YHR013C, strain ard1, stronger effect = lower value 0.973 | locus YHR027C, strain rpn1, stronger effect = lower value 0.965 | locus YHR030C, strain SLT2, stronger effect = lower value 1 and 1.02 | locus YHR079C, strain IRE1 (second series), stronger effect = lower value 0.976 | locus YHR079C, strain IRE1, stronger effect = lower value 1.04 | locus YHR094C, strain hxt1, stronger effect = lower value 0.981 | locus YHR129C, strain ARP1, stronger effect = lower value 1.01 | locus YHR142W, strain chs7, stronger effect = lower value 0.981 | locus YHR200W, strain rpn10, stronger effect = lower value 0.987 | locus YIL066C, strain RNR3, stronger effect = lower value 1.01 | locus YIL073C, strain SPO22, stronger effect = lower value 0.992 | locus YIL125W, strain kgd1, stronger effect = lower value 0.983 | locus YIR030C, strain dcg1, stronger effect = lower value 0.98 | locus YJL092W, strain hpr5, stronger effect = lower value 0.987 | locus YJL095W, strain BCK1 (second series), stronger effect = lower value 0.98 | locus YJL095W, strain BCK1, stronger effect = lower value 0.998 and 1.03 | locus YJL115W, strain asf1, stronger effect = lower value 0.98 | locus YJL129C, strain trk1, stronger effect = lower value 0.984 | locus YJL134W, strain LCB3, stronger effect = lower value 1 | locus YJL154C, strain vps35, stronger effect = lower value 0.976 | locus YJL164C, strain tpk1, stronger effect = lower value 1 | locus YJL166W, strain qcr8, stronger effect = lower value 0.93 | locus YJL168C, strain set2, stronger effect = lower value 0.983 | locus YJL187C, strain SWE1 (second series), stronger effect = lower value 0.995 | locus YJL187C, strain SWE1, stronger effect = lower value 0.988 | locus YJR043C, strain POL32, stronger effect = lower value 0.984 | locus YJR066W, strain TOR1, stronger effect = lower value 0.97 | locus YKL009W, strain mrt4, stronger effect = lower value 1 | locus YKL068W, stronger effect = lower value 0.986 | locus YKL085W, strain MDH1 (second series), stronger effect = lower value 0.975 | locus YKL085W, strain MDH1, stronger effect = lower value 0.975 | locus YKL160W, strain elf1, stronger effect = lower value 0.93 | locus YKL190W, strain CNB1, stronger effect = lower value 1 | locus YKR001C, strain vps1, stronger effect = lower value 0.976 | locus YKR026C, strain gcn3, stronger effect = lower value 0.998 | locus YKR091W, strain srl3, stronger effect = lower value 0.98 | locus YLL001W, strain dnm1, stronger effect = lower value 0.921 | locus YLL026W, stronger effect = lower value 0.983 | locus YLL041C, strain sdh2, stronger effect = lower value 0.993 | locus YLR027C, strain aat2, stronger effect = lower value 1.01 | locus YLR039C, strain RIC1, stronger effect = lower value 0.995 | locus YLR058C, strain SHM2, stronger effect = lower value 0.998 | locus YLR102C, strain apc9, stronger effect = lower value 0.981 | locus YLR113W, strain HOG1, stronger effect = lower value 1.03 | locus YLR221C, strain rsa3, stronger effect = lower value 0.956 | locus YLR258W, strain gsy2, stronger effect = lower value 0.992 | locus YLR262C, strain YPT6 (second series), stronger effect = lower value 0.938 | locus YLR262C, strain YPT6, stronger effect = lower value 1.01 | locus YLR268W, strain sec22, stronger effect = lower value 0.954 | locus YLR320W, strain mms22, stronger effect = lower value 0.947 | locus YLR330W, strain CHS5, stronger effect = lower value 1.01 | locus YLR342W, strain FKS1 (second series), stronger effect = lower value 0.952 | locus YLR342W, strain FKS1, stronger effect = lower value 0.99 | locus YLR357W, strain rsc2, stronger effect = lower value 0.93 | locus YLR370C, strain arc18, stronger effect = lower value 0.979 | locus YLR371W, strain rom2, stronger effect = lower value 0.976 | locus YLR384C, strain iki3, stronger effect = lower value 0.975 | locus YLR418C, strain cdc73, stronger effect = lower value 0.939 | locus YML016C, strain PPZ1, stronger effect = lower value 0.999 | locus YML032C, strain rad52, stronger effect = lower value 0.988 | locus YML120C, strain ndi1, stronger effect = lower value 0.928 | locus YML124C, strain tub3, stronger effect = lower value 0.982 | locus YMR058W, strain fet3, stronger effect = lower value 0.934 | locus YMR078C, strain ctf18, stronger effect = lower value 0.982 | locus YMR125W, strain sto1, stronger effect = lower value 0.918 | locus YMR129W, stronger effect = lower value 0.989 | locus YMR205C, strain PFK2, stronger effect = lower value 0.938 | locus YMR223W, strain ubp8, stronger effect = lower value 0.977 | locus YMR231W, strain pep5, stronger effect = lower value 0.991 | locus YMR307W, strain GAS1, stronger effect = lower value 1.02 | locus YNL067W, strain RPL9B, stronger effect = lower value 0.997 | locus YNL071W, strain lat1, stronger effect = lower value 0.992 | locus YNL128W, strain TEP1, stronger effect = lower value 1.01 | locus YNL183C, strain NPR1, stronger effect = lower value 0.966 | locus YNL209W, strain ssb2, stronger effect = lower value 0.975 | locus YNL233W, strain BNI4, stronger effect = lower value 0.993 | locus YNL248C, strain rpa49, stronger effect = lower value 0.956 | locus YNL250W, strain rad50, stronger effect = lower value 0.99 | locus YNL271C, strain bni1, stronger effect = lower value 0.983 | locus YNL298W, strain CLA4, stronger effect = lower value 0.993 | locus YNL307C, strain MCK1, stronger effect = lower value 0.994 | locus YNL322C, strain KRE1 (second series), stronger effect = lower value 0.98 | locus YNL322C, strain KRE1, stronger effect = lower value 0.999 | locus YNR049C, strain mso1, stronger effect = lower value 0.978 | locus YNR052C, strain pop2, stronger effect = lower value 0.998 | locus YOL012C, strain htz1 0.761 | locus YOL147C, strain pex11, stronger effect = lower value 0.983 | locus YOR001W, strain rrp6, stronger effect = lower value 1.05 | locus YOR061W, strain CKA2, stronger effect = lower value 1 | locus YOR069W, strain VPS5, stronger effect = lower value 1 | locus YOR070C, strain gyp1, stronger effect = lower value 1.01 | locus YOR080W, strain dia2, stronger effect = lower value 0.981 | locus YOR083W, strain WHI5, stronger effect = lower value 0.941 | locus YOR106W, strain vam3, stronger effect = lower value 0.942 | locus YOR136W, strain idh2, stronger effect = lower value 0.979 | locus YOR144C, strain elg1, stronger effect = lower value 0.986 | locus YOR184W, strain ser1, stronger effect = lower value 0.995 | locus YOR231W, strain MKK1, stronger effect = lower value 1.04 | locus YOR265W, strain rbl2, stronger effect = lower value 0.982 | locus YOR270C, strain vph1, stronger effect = lower value 0.966 | locus YOR290C, strain snf2, stronger effect = lower value 0.958 | locus YOR316C, strain cot1, stronger effect = lower value 0.982 | locus YPL051W, strain arl3, stronger effect = lower value 0.973 | locus YPL055C, strain LGE1, stronger effect = lower value 0.992 | locus YPL078C, strain atp4, stronger effect = lower value 0.934 | locus YPL106C, strain sse1, stronger effect = lower value 0.911 | locus YPL240C, strain hsp82, stronger effect = lower value 0.993 | locus YPL256C, strain CLN2, stronger effect = lower value 1.02 | locus YPR119W, strain clb2, stronger effect = lower value 0.983 | locus YPR141C, strain kar3, stronger effect = lower value 0.981 | locus YPR163C, strain tif3, stronger effect = lower value 0.98 | locus YPR167C, strain met16, stronger effect = lower value 0.985 | strain wtn01, stronger effect = lower value 0.955

Source: PubChem BioAssay AID1159580 (chemical genetic matrix, 2015)
